# How the values were obtained:
# [1] = target: Proteasome subunit beta type-4 (UniProt P99026); assay: cross-link between two proteins; cross-linking mass spectrometry
# [2] = target: Proteasome subunit beta type-7 (UniProt P70195); assay: as above
# Putative protein FAM10A5 = Putative protein FAM10A5 (UniProt Q8NFI4); assay: as above
# [3] = target: RCC1-like G exchanging factor-like protein (UniProt Q96I51); assay: as above
# Radixin = Radixin (UniProt P35241); assay: as above
# [4] = target: Ragulator complex protein LAMTOR3 (UniProt Q9UHA4); assay: as above
# [5] = target: Ras-related protein Rab-3A (UniProt P63011); assay: as above
# [6] = target: Rho guanine nucleotide exchange factor 7 (UniProt Q9ES28); assay: as above
# [7] = target: Ribosome-binding protein 1 (UniProt Q9P2E9); assay: as above
# [8] = target: S-adenosylhomocysteine hydrolase-like protein 1 (UniProt Q80SW1); assay: as above
# Septin-10 = Septin-10 (UniProt Q9P0V9); assay: as above
# Septin-2 = Septin-2 (UniProt Q15019); assay: as above
# Septin-8 = Septin-8 (UniProt Q8CHH9); assay: as above
# [9] = target: Small ribosomal subunit protein mS40 (UniProt Q9Y676); assay: as above
# [10] = target: Sodium/potassium-transporting ATPase subunit alpha-1 (UniProt Q8VDN2); assay: as above
# [11] = target: Sodium/potassium-transporting ATPase subunit alpha-2 (UniProt Q6PIE5); assay: as above
# [12] = target: Spectrin alpha chain, non-erythrocytic 1 (UniProt P16546); assay: as above
# [13] = target: Splicing factor 3B subunit 2 (UniProt Q13435); assay: as above
# [14] = target: Ras-related protein Rab-5C (UniProt P51148); assay: cross-linking mass spectrometry
# [15] = target: T-complex protein 1 subunit gamma (UniProt P49368); assay: cross-linking mass spectrometry
# [16] = target: tRNA-splicing ligase complex subunit RTRAF (UniProt Q9Y224); assay: cross-linking mass spectrometry
# [17] = target: Succinate--CoA ligase [ADP-forming] subunit beta, mitochondrial (UniProt Q9P2R7); assay: cross-link between two proteins; cross-linking mass spectrometry
# Synapsin-2 = Synapsin-2 (UniProt Q64332); assay: as above
# [18] = target: Vesicle-associated membrane protein 1 (UniProt Q62442); assay: as above
# Synapsin-3 = Synapsin-3 (UniProt Q8JZP2); assay: as above
# [19] = target: Synaptic vesicle glycoprotein 2A (UniProt Q9JIS5); assay: as above
# Synaptopodin = Synaptopodin (UniProt Q8CC35); assay: as above
# Synaptotagmin-2 = Synaptotagmin-2 (UniProt P46097); assay: as above
# [20] = target: T-complex protein 1 subunit beta (UniProt P80314); assay: as above
# [21] = target: T-complex protein 1 subunit delta (UniProt P80315); assay: as above
# [22] = target: T-complex protein 1 subunit theta (UniProt P42932); assay: as above
# [23] = target: T-complex protein 1 subunit epsilon (UniProt P80316); assay: as above
# [24] = target: T-complex protein 1 subunit gamma (UniProt P80318); assay: as above
# [25] = target: T-complex protein 1 subunit zeta (UniProt P80317); assay: as above
# Talin-2 = Talin-2 (UniProt Q71LX4); assay: as above
# [26] = target: Thioredoxin domain-containing protein 5 (UniProt Q8NBS9); assay: as above
# [27] = target: Transcriptional activator protein Pur-alpha (UniProt P42669); assay: as above
# [28] = target: Translation machinery-associated protein 7 (UniProt Q9Y2S6); assay: as above
# [29] = target: Transmembrane emp24 domain-containing protein 5 (UniProt Q9Y3A6); assay: as above
# [30] = target: Trifunctional enzyme subunit alpha, mitochondrial (UniProt P40939); assay: as above
# Tubulin alpha-1A chain = Tubulin alpha-1A chain (UniProt P68369); assay: as above
# [31] = target: UDP-glucose:glycoprotein glucosyltransferase 1 (UniProt Q9NYU2); assay: as above
# [32] = target: Ubiquitin-like protein NEDD8 (UniProt Q15843); assay: as above
# [33] = target: V-type proton ATPase subunit C 1 (UniProt Q9Z1G3); assay: as above
# [34] = target: V-type proton ATPase subunit F (UniProt Q9D1K2); assay: as above
# [35] = target: V-type proton ATPase subunit D (UniProt P57746); assay: as above
# [36] = target: V-type proton ATPase subunit E 1 (UniProt P50518); assay: as above
# [37] = target: V-type proton ATPase subunit G 1 (UniProt Q9CR51); assay: as above
# [38] = target: V-type proton ATPase subunit G 2 (UniProt Q9WTT4); assay: as above
# [39] = target: V-type proton ATPase subunit H (UniProt Q8BVE3); assay: as above
# [40] = target: Vesicle transport through interaction with t-SNAREs homolog 1B (UniProt Q9UEU0); assay: as above
# [41] = target: Vesicle-associated membrane protein-associated protein A (UniProt Q9WV55); assay: as above
# Vimentin = Vimentin (UniProt P08670); assay: as above
# [42] = target: tRNA-splicing ligase complex subunit RTRAF (UniProt Q9CQE8); assay: as above
# [43] = target: Cytochrome c oxidase assembly factor 7 (UniProt Q96BR5); assay: mass-spectrometry hit list; affinity purification or IP with mass spectrometry; cross-linking mass spectrometry
# Sequence of V-type proton ATPase subunit D, P57746 (P57746 whole entry): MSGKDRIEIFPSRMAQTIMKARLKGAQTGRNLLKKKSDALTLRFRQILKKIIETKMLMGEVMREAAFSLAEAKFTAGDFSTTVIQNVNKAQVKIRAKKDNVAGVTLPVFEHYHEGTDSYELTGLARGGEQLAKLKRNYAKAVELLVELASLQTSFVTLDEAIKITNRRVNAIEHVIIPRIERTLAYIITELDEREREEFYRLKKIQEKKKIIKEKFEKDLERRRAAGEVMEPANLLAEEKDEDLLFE
# Sequence of T-complex protein 1 subunit epsilon (P80316 whole entry, one chain of several): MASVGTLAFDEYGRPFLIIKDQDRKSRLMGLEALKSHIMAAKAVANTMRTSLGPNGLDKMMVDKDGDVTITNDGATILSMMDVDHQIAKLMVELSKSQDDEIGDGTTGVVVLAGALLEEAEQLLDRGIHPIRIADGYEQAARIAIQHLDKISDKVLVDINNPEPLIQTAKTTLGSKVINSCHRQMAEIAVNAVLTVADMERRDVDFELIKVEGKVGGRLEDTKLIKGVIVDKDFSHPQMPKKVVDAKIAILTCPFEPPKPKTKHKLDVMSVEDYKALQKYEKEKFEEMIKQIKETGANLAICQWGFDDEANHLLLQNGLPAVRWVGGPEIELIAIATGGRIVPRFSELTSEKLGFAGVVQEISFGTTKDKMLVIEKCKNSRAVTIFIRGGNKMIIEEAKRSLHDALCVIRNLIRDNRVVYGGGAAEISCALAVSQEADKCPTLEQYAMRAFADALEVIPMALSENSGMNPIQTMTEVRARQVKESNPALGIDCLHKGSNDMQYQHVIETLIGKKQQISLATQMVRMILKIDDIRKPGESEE
# Sequence of T-complex protein 1 subunit delta (P80315 whole entry, stated change not applied, one chain of several): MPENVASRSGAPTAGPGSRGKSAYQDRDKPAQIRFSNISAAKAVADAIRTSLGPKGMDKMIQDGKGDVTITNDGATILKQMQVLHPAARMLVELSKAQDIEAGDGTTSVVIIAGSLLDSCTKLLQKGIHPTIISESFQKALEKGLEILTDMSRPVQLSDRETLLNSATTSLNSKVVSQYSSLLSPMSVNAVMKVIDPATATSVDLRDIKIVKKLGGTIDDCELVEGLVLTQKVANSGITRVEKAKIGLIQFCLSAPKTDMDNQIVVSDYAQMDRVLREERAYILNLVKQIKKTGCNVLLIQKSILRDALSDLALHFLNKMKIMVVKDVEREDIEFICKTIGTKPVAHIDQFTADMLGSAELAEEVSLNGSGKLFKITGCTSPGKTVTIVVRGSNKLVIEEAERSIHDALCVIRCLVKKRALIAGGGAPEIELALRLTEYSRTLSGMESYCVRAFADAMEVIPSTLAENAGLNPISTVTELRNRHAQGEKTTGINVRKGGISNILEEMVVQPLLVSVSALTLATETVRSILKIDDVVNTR
# Sequence of T-complex protein 1 subunit alpha, P11983 (P11983 whole entry, one chain of several): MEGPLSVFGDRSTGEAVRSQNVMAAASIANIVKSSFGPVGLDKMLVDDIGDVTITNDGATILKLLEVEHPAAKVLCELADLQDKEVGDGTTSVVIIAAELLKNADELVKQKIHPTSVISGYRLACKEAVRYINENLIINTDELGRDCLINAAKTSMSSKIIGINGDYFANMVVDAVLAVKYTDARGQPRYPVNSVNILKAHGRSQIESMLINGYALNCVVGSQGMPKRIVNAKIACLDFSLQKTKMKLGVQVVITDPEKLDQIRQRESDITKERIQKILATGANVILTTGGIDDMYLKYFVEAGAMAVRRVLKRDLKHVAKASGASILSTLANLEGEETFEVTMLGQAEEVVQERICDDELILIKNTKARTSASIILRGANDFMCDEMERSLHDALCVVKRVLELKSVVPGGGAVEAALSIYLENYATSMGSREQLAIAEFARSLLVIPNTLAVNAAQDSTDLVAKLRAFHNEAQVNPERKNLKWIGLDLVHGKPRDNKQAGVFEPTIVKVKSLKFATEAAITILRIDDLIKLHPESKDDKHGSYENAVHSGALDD
# Sequence of Synapsin-2 (Q64332 whole entry): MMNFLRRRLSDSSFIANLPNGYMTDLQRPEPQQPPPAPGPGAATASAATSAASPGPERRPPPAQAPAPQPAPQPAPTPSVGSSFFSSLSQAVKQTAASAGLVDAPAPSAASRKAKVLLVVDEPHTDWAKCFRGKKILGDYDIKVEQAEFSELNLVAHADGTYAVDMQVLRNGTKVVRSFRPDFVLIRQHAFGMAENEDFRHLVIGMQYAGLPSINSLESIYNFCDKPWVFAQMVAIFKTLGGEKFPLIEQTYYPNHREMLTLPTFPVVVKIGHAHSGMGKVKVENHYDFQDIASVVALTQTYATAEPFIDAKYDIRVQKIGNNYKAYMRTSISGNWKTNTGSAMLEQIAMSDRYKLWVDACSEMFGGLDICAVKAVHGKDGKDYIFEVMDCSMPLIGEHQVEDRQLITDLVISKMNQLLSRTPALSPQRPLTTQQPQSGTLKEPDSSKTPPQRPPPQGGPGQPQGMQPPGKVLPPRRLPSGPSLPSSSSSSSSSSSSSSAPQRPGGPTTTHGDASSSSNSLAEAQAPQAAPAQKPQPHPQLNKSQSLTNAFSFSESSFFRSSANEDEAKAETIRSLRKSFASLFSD
# Sequence of Synapsin-2, Q64332 (Q64332 whole entry): as above
# Sequence of V-type proton ATPase subunit E 1 (P50518 whole entry): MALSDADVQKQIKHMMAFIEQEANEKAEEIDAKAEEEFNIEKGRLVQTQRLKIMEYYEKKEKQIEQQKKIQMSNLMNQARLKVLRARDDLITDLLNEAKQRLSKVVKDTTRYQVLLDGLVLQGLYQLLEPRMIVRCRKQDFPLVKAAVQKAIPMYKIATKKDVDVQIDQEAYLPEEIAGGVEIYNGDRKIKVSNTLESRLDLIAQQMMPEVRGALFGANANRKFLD
# Sequence of Trifunctional enzyme subunit alpha, mitochondrial (P40939 whole entry): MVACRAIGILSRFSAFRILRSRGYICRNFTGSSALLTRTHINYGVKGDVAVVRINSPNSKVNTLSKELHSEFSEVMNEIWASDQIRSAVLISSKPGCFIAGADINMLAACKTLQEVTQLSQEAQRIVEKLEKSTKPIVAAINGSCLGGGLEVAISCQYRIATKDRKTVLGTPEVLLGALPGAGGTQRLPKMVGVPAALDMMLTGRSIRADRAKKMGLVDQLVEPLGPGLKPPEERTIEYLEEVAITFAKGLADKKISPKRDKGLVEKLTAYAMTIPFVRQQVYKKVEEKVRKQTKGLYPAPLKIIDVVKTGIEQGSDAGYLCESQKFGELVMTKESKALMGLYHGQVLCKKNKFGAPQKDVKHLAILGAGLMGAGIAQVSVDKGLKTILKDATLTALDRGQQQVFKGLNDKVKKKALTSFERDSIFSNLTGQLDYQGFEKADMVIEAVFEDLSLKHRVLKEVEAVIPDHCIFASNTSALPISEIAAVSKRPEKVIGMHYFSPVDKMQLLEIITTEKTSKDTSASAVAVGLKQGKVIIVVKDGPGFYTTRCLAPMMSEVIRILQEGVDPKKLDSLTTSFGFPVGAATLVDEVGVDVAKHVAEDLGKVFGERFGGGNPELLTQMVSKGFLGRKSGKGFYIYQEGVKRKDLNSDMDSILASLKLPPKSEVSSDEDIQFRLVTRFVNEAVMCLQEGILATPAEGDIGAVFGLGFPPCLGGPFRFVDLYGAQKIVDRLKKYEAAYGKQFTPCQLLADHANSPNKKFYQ
# Sequence of Septin-10 (Q9P0V9 whole entry): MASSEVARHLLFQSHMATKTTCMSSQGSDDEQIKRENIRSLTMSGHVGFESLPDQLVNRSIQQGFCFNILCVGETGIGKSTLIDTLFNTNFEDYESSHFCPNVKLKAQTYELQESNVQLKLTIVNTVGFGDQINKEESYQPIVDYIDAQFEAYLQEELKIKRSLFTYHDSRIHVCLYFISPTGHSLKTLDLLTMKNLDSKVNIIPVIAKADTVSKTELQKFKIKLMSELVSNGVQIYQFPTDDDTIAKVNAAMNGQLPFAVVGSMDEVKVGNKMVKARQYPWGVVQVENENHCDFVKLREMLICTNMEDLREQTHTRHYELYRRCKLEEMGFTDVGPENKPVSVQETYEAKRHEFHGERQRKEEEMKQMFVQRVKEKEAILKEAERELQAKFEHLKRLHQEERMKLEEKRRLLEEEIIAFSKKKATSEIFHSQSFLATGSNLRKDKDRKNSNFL
# Sequence of tRNA-splicing ligase complex subunit RTRAF (UniProt Q9CQE8) (Q9CQE8 whole entry, one chain of several): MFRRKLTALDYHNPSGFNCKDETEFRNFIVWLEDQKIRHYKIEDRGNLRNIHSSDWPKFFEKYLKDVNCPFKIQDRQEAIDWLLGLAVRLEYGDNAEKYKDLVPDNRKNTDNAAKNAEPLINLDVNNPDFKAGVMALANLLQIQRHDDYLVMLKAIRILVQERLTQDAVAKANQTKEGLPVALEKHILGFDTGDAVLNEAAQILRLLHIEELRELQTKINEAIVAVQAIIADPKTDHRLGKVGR
# Sequence of Ras-related protein Rab-3A (P63011 whole entry): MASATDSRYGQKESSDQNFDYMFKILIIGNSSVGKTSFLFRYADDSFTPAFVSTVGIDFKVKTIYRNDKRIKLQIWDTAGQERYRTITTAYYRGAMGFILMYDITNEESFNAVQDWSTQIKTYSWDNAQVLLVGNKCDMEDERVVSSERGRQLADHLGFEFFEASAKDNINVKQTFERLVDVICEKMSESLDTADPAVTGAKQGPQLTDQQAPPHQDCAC
substance,measurement,setting,value
"Proteasome subunit beta type-7, P70195",listed as a hit,[1],yes
"Proteasome subunit beta type-1, O09061",listed as a hit,[2],yes
"Hsc70-interacting protein, P50502",listed as a hit,Putative protein FAM10A5,yes
"Nucleoside diphosphate kinase 6, mitochondrial, O75414",listed as a hit,[3],yes
"Moesin, P26038",listed as a hit,Radixin,yes
"ADP-ribosylation factor-like protein 8B, Q9NVJ2",listed as a hit,[4],yes
"Ras-related protein Rab-3C, P62823",listed as a hit,[5],yes
"ARF GTPase-activating protein GIT1, Q68FF6",listed as a hit,[6],yes
"Dual E2 ubiquitin-conjugating enzyme/E3 ubiquitin-protein ligase BIRC6, Q9NR09",listed as a hit,[7],yes
"S-adenosylhomocysteine hydrolase-like protein 2, Q68FL4",listed as a hit,[8],yes
"Septin-2, Q15019",listed as a hit,Septin-10,yes
"Septin-6, Q14141",listed as a hit,Septin-2,yes
"Septin-11, Q8C1B7",listed as a hit,Septin-8,yes
"Haloacid dehalogenase-like hydrolase domain-containing protein 3, Q9BSH5",listed as a hit,[9],yes
"FXYD domain-containing ion transport regulator 7, P59648",listed as a hit,[10],yes
"Excitatory amino acid transporter 1, P56564",listed as a hit,[11],yes
"Spectrin beta chain, erythrocytic, P15508",listed as a hit,[12],yes
"U2 small nuclear ribonucleoprotein B'', P08579",listed as a hit,[13],yes
"Ras-related protein Rab-5A, P20339",listed as a hit,[14],yes
"Programmed cell death protein 5, O14737",listed as a hit,[15],yes
"ATP-dependent RNA helicase DDX1, Q92499",listed as a hit,[16],yes
"Succinate--CoA ligase [ADP/GDP-forming] subunit alpha, mitochondrial, P53597",listed as a hit,[17],yes
"Synapsin-1, O88935",listed as a hit,Synapsin-2,yes
same,listed as a hit,[18],yes
"Synapsin-2, Q64332",listed as a hit,Synapsin-3,yes
"Synaptophysin, Q62277",listed as a hit,[19],yes
"Alpha-actinin-1, Q7TPR4",listed as a hit,Synaptopodin,yes
"Synaptotagmin-1, P46096",listed as a hit,Synaptotagmin-2,yes
"T-complex protein 1 subunit eta, P80313",listed as a hit,[20],yes
"T-complex protein 1 subunit alpha, P11983",listed as a hit,[21],yes
same,listed as a hit,[22],yes
"T-complex protein 1 subunit beta, P80314",listed as a hit,[21],yes
same,listed as a hit,[23],yes
"T-complex protein 1 subunit delta, P80315",listed as a hit,[23],yes
"T-complex protein 1 subunit zeta, P80317",listed as a hit,[24],yes
"T-complex protein 1 subunit theta, P42932",listed as a hit,[25],yes
"Talin-1, P26039",listed as a hit,Talin-2,yes
"Peroxiredoxin-4, Q13162",listed as a hit,[26],yes
"Transcriptional regulator protein Pur-beta, O35295",listed as a hit,[27],yes
"Nuclease EXOG, mitochondrial, Q9Y2C4",listed as a hit,[28],yes
"Transmembrane emp24 domain-containing protein 9, Q9BVK6",listed as a hit,[29],yes
"ADP/ATP translocase 3, P12236",listed as a hit,[30],yes
"Tubulin alpha-4A chain, P68368",listed as a hit,Tubulin alpha-1A chain,yes
"Selenoprotein F, O60613",listed as a hit,[31],yes
"Cullin-2, Q13617",listed as a hit,[32],yes
"V-type proton ATPase subunit D, P57746",listed as a hit,[33],yes
same,listed as a hit,[34],yes
"V-type proton ATPase catalytic subunit A, P50516",listed as a hit,[35],yes
same,listed as a hit,[36],yes
"V-type proton ATPase subunit E 1, P50518",listed as a hit,[37],yes
same,listed as a hit,[38],yes
"V-type proton ATPase subunit B, brain isoform, P62814",listed as a hit,[39],yes
"Vesicle-associated membrane protein 7, P51809",listed as a hit,[40],yes
"Vesicle-associated membrane protein-associated protein B, Q9QY76",listed as a hit,[41],yes
"Neurofilament medium polypeptide, P07197",listed as a hit,Vimentin,yes
"RNA-splicing ligase RTCB, Q99LF4",listed as a hit,[42],yes
"MICOS complex subunit MIC60, Q16891",listed as a hit,[43],yes

# Reference: PMC11024108
